Screening data from PubChem BioAssay.
Only a selection was taken, and hits are over-represented in it overall.
CapD inh = Bacillus anthracis CapD inhibitors, primary screen, biochemical, fluorescence intensity; CapD gamma-glutamyltranspeptidase (Bacillus anthracis Ames Ancestor); purified CapD enzyme, fluorescence intensity read-out; stronger effect = lower value; z-score (no concentration beside the values); 140,000 tested, 0.23% active; in the data active means z-score mostly below about -2.9, no sharp cut-off; inactive means mostly above about -1.9
Of the large screens only hits and unclear results are named; the others gave an inactive call.

CCOc1ccc(Br)cc1NC1CCCCC1COC(=O)N1CCN(c2cc(OC)cc(OC)c2)CC1 (stereo not drawn)	none
Cc1oc2c(c1C(=O)NCc1ccccc1)C(=O)c1ccccc1C2=O	none
COc1cccc(OCC(=O)OC2CCS(=O)(=O)C2)c1 (stereo not drawn)	none
CC1(C)Cc2ccccc2-c2nc(-c3ccccc3)n(CCO)c(=O)c21	none
CCn1c2ccccc2c2cc(CN3CCC(NS(=O)(=O)c4ccc(Cl)s4)C3)ccc21 (stereo not drawn)	none
CCCCCCc1ccc(C(=O)NC2CCN(Cc3cccc(OC)c3[N+](=O)[O-])C2)cc1 (stereo not drawn)	none
O=c1[nH]c2ccc(Cl)cc2c(-c2ccccc2)c1NS(=O)(=O)c1ccccc1	none
O=C(O)CC/C(=N\Nc1ccc([N+](=O)[O-])cc1)c1ccccc1	CapD inh -3.6
CCOC(=O)c1sc2ncnc(N3CCc4ccccc4C3)c2c1C	none
COC(CNC(=O)c1ccc(/C=C2\Sc3ccccc3N(Cc3ccc(F)cc3)C2=O)cc1)OC	CapD inh -8.5
Cc1noc(/C=C/N(C)C)c1S(=O)(=O)NC1CCCCC1	CapD inh -4.2
Oc1c(C(c2ccccc2)N2CCOCC2)ccc2cccnc12 (stereo not drawn)	none
CC1CC(C)CN(C(=O)Cn2ncc3ccc(Cl)cc32)C1 (stereo not drawn)	none
CC(=O)n1c(N)nc2ccccc21	none
CCOc1ccc(NC(=O)CSc2nc3ccccc3c(=O)n2Cc2ccccc2OC)cc1	none
Cc1cc(C)n(-c2ccc(S(N)(=O)=O)cc2)n1	none
CC(=O)Nc1sccc1C(=O)O	none
CCN(CC)c1ccc(CNc2ccc3c(c2)ncn3C)cc1	none
O=C(Nc1ccc([N+](=O)[O-])cc1)c1ccccc1O	none
OCCCCCCNC(=S)Nc1ccc(F)cc1Br	none
CCOC(=O)/C(C#N)=C/Nc1ccc2c(c1)OCO2	none
CC1(C)Cc2c(c(=O)n(-c3ccccc3)c3ncnc(N)c23)CO1	none
O=C(O)CCCC(=O)Nc1cccc2ccccc12	none
COc1ccc(N2C(=O)/C(=C\c3ccc(Br)cc3)C(=O)NC2=S)cc1	none
COc1ccc2oc(/C=C/N(C)C)c(C(=O)c3ccc(Br)cc3)c2c1	CapD inh -3.3
CC1=NC2(CCN(C(=O)Nc3ccc(F)cc3F)CC2)N=C1c1cccc(C(F)(F)F)c1	none
O=C1CN(/N=C/c2ccc([N+](=O)[O-])o2)C(=O)N1	none
Cc1nc(C)c(C#N)c(-c2ccc(Cl)cc2)c1C#N	none
CCOc1ccccc1-n1c(N)c(C(=O)Nc2ccccc2C)sc1=S	none
CC1(C)CC(=O)/C(=N/Nc2ccccc2)CO1	CapD inh -4
CCOc1ccc(/C=C2/C(=O)N(C)C(=S)N2CC(=O)OC)c(OCC)c1	none
Cc1ccc(C)n1-c1ccc(CC(=O)O)cc1	none
O=C(Nc1nc(-c2ccc(Oc3ccccc3)cc2)cs1)c1sc2ccccc2c1Cl	none
CC(C)C(=O)N(c1ccc2oc(=O)sc2c1)S(=O)(=O)c1cccs1	none
CC(=O)SC(CC(=O)O)c1nc2ccccc2s1 (stereo not drawn)	CapD inh -5.6
COc1ccc(C(=O)Nc2cc(C(C)=O)c(/C=C/N(C)C)oc2=O)cc1	none
COCCNC(=O)C1c2ccccc2C(=O)N(CCOC)C1c1cccs1 (stereo not drawn)	none
CC(=O)Nc1ccc(NC(=O)c2ccccc2C(=O)O)cc1	none
CSC1=N/C(=C/c2ccco2)C(=O)N1	none
COc1ccc(NC(=O)CCCN2C(=O)/C(=C\c3ccco3)SC2=S)cc1	none
CN(C)/C=C/C(=O)c1cc(-c2ccccc2)no1	none
CNCCC(Oc1ncccc1C(F)(F)F)c1ccccc1 (stereo not drawn)	none
CCOC(=O)c1nc2ccccc2c(C)c1C	none
Cc1c(C(=O)OCC(C)C)[nH]c2c1C(=O)CC(c1ccc(F)cc1)C2 (stereo not drawn)	none
O=C(CSc1nc2[nH]ncc2c(=O)n1-c1ccccc1)Nc1cc(Sc2ccc(F)cc2)cc([N+](=O)[O-])c1	none
COc1cc(/C=C2\C(=O)NC(=S)N(c3ccccc3C)C2=O)cc([N+](=O)[O-])c1O	CapD inh -6
c1cc(-c2cn[nH]c2)ncn1	none
O=C1NCC(=Nc2ccccc2)C(=O)N1	none
CCOC(=O)c1sc(COc2ccc(C3SCCS3)cc2)nc1C	none
Cc1noc(/C=C/N(C)C)c1S(=O)(=O)N(C)c1ccc(C(C)C)cc1	none
Cc1ccc(-c2nc3sc4nc5ccccc5nc4n3n2)cc1	none
COc1cccc(-c2nc3sc4c(c3c(=O)n2CC(=O)Nc2ccc(F)c(Cl)c2)CCCC4)c1	none
CC(C)C(=O)Nc1nc2nc(-c3ccccc3)cc(=O)n2[nH]1	none
NC(=O)CSc1sc(=S)sc1SCC(N)=O	none
CN(C)c1cccc(N=Cc2c(O)n(Cc3ccc(F)cc3)c(=O)[nH]c2=O)c1	none
Cc1oc(-c2ccccc2F)nc1CS(=O)(=O)CC(=O)N1C(C)CCCC1C (stereo not drawn)	none
CCOC(=O)/C(C#N)=C/c1ccccc1	none
O=C1CSC(=S)N1/N=C/c1cccnc1	CapD inh -4
C=CCn1c(SCC(=O)c2ccc(Br)cc2)nc2cc(C(=O)NCc3ccco3)ccc2c1=O	none
N=C(N)SCc1c(Cl)cccc1Cl	none
CCN1CCN(C(c2cccs2)C(C)NC(=O)C(C)C)CC1 (stereo not drawn)	CapD inh -5.4
CC(=O)O/N=C1\C(=O)N(Cc2ccc(Cl)cc2)c2ccc(Cl)cc21	none
Cc1ccc(NC(=S)N(CCc2ccccc2)Cc2ccccc2)cc1	none
CCN(CC)c1ncnc2sc3c(c12)CCCC3	none
NC(=O)c1ccccc1NC(=O)c1cc(-c2ccccc2)nc2ccccc12	none
CC(NC(=O)c1ncn[nH]1)c1ccc(-c2ccccc2)cc1 (stereo not drawn)	none
COC(=O)/C(C#N)=C/c1ccccc1C	CapD inh -4.28
COc1cc(OC)nc(N2CCN(C(c3ccccc3)c3ccccc3)CC2)n1	none
CC(C)(C)n1cnc2cc(NCc3ccccc3O)ccc21	none
O=C(OCc1ccco1)c1ccc(Cl)cc1	none
CC(=O)Oc1ccc(N(C(C)=O)S(=O)(=O)c2cccs2)cc1	none
COc1cc(C2Nc3ccc4ccccc4c3C3=C2C(=O)CC(C)(C)C3)ccc1OCc1cc2c(cc1Cl)OCO2 (stereo not drawn)	none
CCOc1cc(C2CC(=O)NC(SCC(=O)Nc3ccccc3C)=C2C#N)ccc1O (stereo not drawn)	none
Cc1cc(C)nc(Sc2ccc(OC(=O)N(C)C)cc2)n1	none
Cc1cc(C)n(-c2ccc(N=NC3=C(O)CCCC3=O)cc2)n1	CapD inh -4.4
CCOC(=O)c1[nH]c(=O)[nH]c1CN(Cc1ccco1)Cc1[nH]c(=O)[nH]c1C(=O)OCC	none
CSc1nc2c(=S)[nH]c(=S)[nH]c2s1	CapD inh -5.47
COc1ccccc1N1C(=O)NC(=O)/C(=C\c2cc(OC)c(O)c(OC)c2)C1=O	none
CCOC(=O)c1sc(COc2ccccc2OC)nc1C	CapD inh -2.7
CCOc1ccccc1C1C(C#N)=C(SCC(=O)Nc2ccc(C(C)=O)cc2)NC2=C1C(=O)CCC2 (stereo not drawn)	none
CCOC(=O)c1nc2ccccc2n(C(C)=O)c1=O	CapD inh -6.6
COC(=O)C1=CN(Cc2ccc(OC)c(OC)c2)C=C(C(=O)OC)C1c1ccc(Br)cc1	none
CCN(CC)c1ccc(CNc2ccc3c(c2)ncn3C(C)(C)C)cc1	CapD inh -4.6
O=C1CN(c2cc(Cl)cc(Cl)c2)C(=O)CN1/N=C/c1cccnc1	none
